Whole data set: some 33,000 sequences, median “E-score (-0.5 to 0.5)” near -0.013, cut for the highest 2% near 0.3. The full list was thinned out, with the highest values kept by preference.
molecular target: T1, Msn1 (UniProt P22148); assay: PBM E-score (8-mer binding enrichment) (E-score (-0.5 to 0.5)); higher = stronger / more preferred TF binding; conditions: protein concentration: 200 nM; construct: GST-full length
T1 sequence: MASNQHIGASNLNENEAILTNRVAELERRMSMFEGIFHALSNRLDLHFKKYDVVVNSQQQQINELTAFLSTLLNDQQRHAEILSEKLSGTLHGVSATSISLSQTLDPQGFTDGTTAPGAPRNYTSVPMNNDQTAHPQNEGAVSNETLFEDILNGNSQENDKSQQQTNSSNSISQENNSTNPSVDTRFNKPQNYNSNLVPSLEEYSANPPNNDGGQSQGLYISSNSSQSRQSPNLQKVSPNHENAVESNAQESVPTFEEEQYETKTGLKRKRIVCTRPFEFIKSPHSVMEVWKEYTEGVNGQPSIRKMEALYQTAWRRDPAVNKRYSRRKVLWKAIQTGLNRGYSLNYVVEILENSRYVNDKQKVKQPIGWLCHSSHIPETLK
Method: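 Universal 'all 10-mer' protein binding microarrays (Agilent AMADID 015681) probed with GST-tagged S. cerevisiae TFs (full-length or DBD) made by in vitro transcription/translation (PURExpress), about 100-200 nM. Bound TF was detected with fluorescent anti-GST. Each ungapped 8-mer (which stands for itself and its reverse complement) is scored by the PBM enrichment score (E-score), a modified Wilcoxon-Mann-Whitney statistic from -0.5 to +0.5, computed with the Universal PBM Analysis Suite. Scale: above 0.35 generally sequence-specific binding.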

Row | Sequence | PBM E-score
1 | ACATAAAA | 0.178
2 | CGCTTGTA | 0.211
3 | TCGTGACA | 0.314
4 | CAAGAAAG | 0.0067
5 | AACTTGTA | 0.107
6 | CACTGCCG | 0.0826
7 | AAGCATTA | -0.0789
8 | AGGTAACA | 0.113
9 | CTGGGGTC | -0.217
10 | AATTAATT | 0.168
11 | AGATGCGA | 0.0645
12 | AATATGTC | 0.478
13 | ACATGTCA | 0.358
14 | ATCCTATG | -0.0491
15 | AGGACCAC | -0.124
16 | ATTGTCAG | 0.218
17 | ACAGACGA | 0.153
18 | GACAAACC | 0.445
19 | ATTTGTAC | 0.46
20 | TCGTACAA | 0.294
21 | AAATTCGT | 0.256
22 | GGGACACC | 0.185
23 | GAAATGGA | -0.0913
24 | CGGTTAGA | -0.22
25 | GAAGTAGC | -0.206

Row | Sequence | PBM E-score
26 | ATACAATA | 0.114
27 | CGAGGAGA | -0.141
28 | CGACATAG | 0.15
29 | CGCTGACG | -0.24
30 | ATTGTGTC | 0.314
31 | AGGTCTAG | -0.134
32 | CCAATTCC | 0.0443
33 | CGACAATA | 0.334
34 | AGTTGTGC | -0.273
35 | AAATGTTA | 0.165
36 | AGTCGGAG | -0.189
37 | ATTTACTA | 0.206
38 | GGTCGCAA | -0.11
39 | AACAAGTA | -0.0396
40 | CTGTCACC | -0.0649
41 | ACACGGAC | 0.32
42 | AAAGGACG | 0.032
43 | AAGACACG | 0.248
44 | ACTGTCAT | 0.0249
45 | ACGGGACT | 0.0899
46 | GAATTGGC | -0.278
47 | CTTGTCAC | 0.296
48 | GATAGACA | 0.331
49 | TGAATGAA | 0.0496
50 | TAAATCCA | 0.0101

Row | Sequence | PBM E-score
51 | ACTTGCCT | -0.136
52 | AGTACAAG | 0.251
53 | TAGACGAA | 0.0138
54 | AAGCGCTA | -0.0275
55 | AAAGACAC | 0.213
56 | ATGGACCA | 0.114
57 | CCCCAGCC | -0.271
58 | CAAGGACC | 0.0568
59 | CAATAGCA | -0.168
60 | AGTTTTTC | 0.0155
61 | GGACTTCA | 0.0504
62 | ACGTACAT | 0.307
63 | AAGGGCAG | -0.102
64 | ATCCATAA | 0.124
65 | ACAGGACT | -0.0485
66 | GCTCCCAC | -0.135
67 | AAAAAGAA | 0.036
68 | CAGTCACG | -0.198
69 | GCCAAGCA | -0.199
70 | CTTCGTCC | -0.0108
71 | AATGTCAG | 0.254
72 | AACATGTG | 0.0694
73 | CATCAGAA | 0.00838
74 | AAAGACCG | 0.0194
75 | ACATAAAT | 0.307

Row | Sequence | PBM E-score
76 | ACCTTCCA | -0.119
77 | CATATTAG | 0.193
78 | CATTGCAC | 0.0641
79 | AGAGAGAC | -0.0618
80 | CGTCGCAA | 0.0166
81 | CTGACAAC | 0.108
82 | ATAACGAT | -0.192
83 | GGTCACAA | -0.0198
84 | GTGCGGGA | -0.0606
85 | GACATGTC | 0.455
86 | ATGACATC | 0.349
87 | GTCCGGGA | 0.336
88 | ATGCCAAC | 0.0264
89 | CAGACAAA | 0.451
90 | ATACAGCA | 0.103
91 | ACAAAGGC | 0.098
92 | GTCCAAAC | 0.175
93 | CCGACAAC | 0.167
94 | TAGGGGCA | -0.254
95 | AAAAGTAC | 0.366
96 | ATGTCAGC | 0.194
97 | CCGAACAG | 0.0877
98 | AGGGTAAC | -0.177
99 | AAGTCTTG | 0.0419
100 | GCGTCTAC | -0.0433

Row | Sequence | PBM E-score
101 | CCATTAAC | 0.139
102 | CTGTGAAA | 0.2
103 | CGTGGACC | -0.0578
104 | CCATTTGA | -0.0557
105 | GTCCTAAA | 0.365
106 | GTCTCAAC | 0.136
107 | GTCGGATA | 0.0474
108 | GCGACAGA | 0.144
109 | AGCTCTAC | -0.104
110 | CTACATTA | 0.00564
111 | TCACGACA | 0.322
112 | AGCACCAA | 0.0195
113 | ACTGAACA | 0.0547
114 | ATGCCTGC | -0.145
115 | CGAAGACA | 0.259
116 | GCTTGTAC | 0.267
117 | GGGTCCCA | -0.216
118 | AGACATAG | 0.32
119 | CGTGACAA | 0.309
120 | CTGAAAGC | 0.0584
121 | ACTCGAAG | -0.168
122 | ACTGAAGA | 0.147
123 | GACATCAC | 0.118
124 | CTCCTAGA | -0.0389
125 | CACAGACA | 0.36

Row | Sequence | PBM E-score
126 | CTATGAGA | -0.0425
127 | ACGACACA | 0.172
128 | ACCAGTCA | -0.0816
129 | GATAGGCA | -0.0844
130 | ACATTAAG | 0.32
131 | CGCATGTA | 0.0633
132 | AGTACAAT | 0.29
133 | CGCCAACG | -0.126
134 | AAATGTGT | 0.292
135 | CCAAATTA | 0.193
136 | GACATTAA | 0.431
137 | CCGATTTA | 0.109
138 | CATAGACC | -0.0541
139 | ACCCGCGC | 0.0994
140 | ATGCTCCC | -0.341
141 | AGCGGACT | -0.229
142 | GTGAGACA | 0.315
143 | ACAAGGAA | 0.178
144 | ACAATGTC | 0.452
145 | ATACAAAT | 0.335
146 | AATTTGTC | 0.488
147 | GACACGCC | 0.324
148 | AGAGGACT | -0.21
149 | CGACGCCG | 0.0839
150 | CAGACATG | 0.26

Row | Sequence | PBM E-score
151 | GCAATGAA | 0.0712
152 | CACCCAAC | -0.201
153 | CCGACTGC | -0.00611
154 | AACGGACA | 0.344
155 | CGAGTGAC | 0.0781
156 | GTGACTGA | 0.0999
157 | CTTCCGGA | 0.132
158 | ATATGTTA | -0.0436
159 | TGGCCCCA | -0.338
160 | CCGTTGCA | 0.0113
161 | ACGCTAAT | -0.223
162 | AGGGCCTC | -0.236
163 | CGAATGAC | 0.258
164 | CTTGTCAA | 0.162
165 | ATGACAGG | 0.105
166 | CATGGACA | 0.47
167 | CTGGGACC | -0.269
168 | CAGATGTC | 0.347
169 | AGTAACGC | -0.119
170 | CAGGCGGA | 0.223
171 | ACTAAAAA | 0.309
172 | CTACGAAC | 0.0953
